In PubChem BioAssay (EPA / NIEHS) one finds outcome and AC50 data, which are given here for 40 compounds.

Each structure is given as a SMILES string. Activity calls are given as the source filed them. The calls were made as follows: active = hit-call score of the fitted dose curve at least 0.9, where 1 is the maximum; inactive = score below 0.9.

A word on the AC50: it is the concentration at which the activity in the assay is half-maximal.

The nature of the assay: ATG_PPRE_CIS: Attagene CIS-FACTORIAL HepG2 Assay for human Peroxisome Proliferator-activated Response Element (PPRE) (AID 2282958). The settings on record: HepG2 PPRE cis-element reporter, Attagene transcription factor profiling; actives raise or lower the signal. As for the experimental part:
ATG_CIS is a cell-based, multiplexed-readout assay that uses HepG2, a human liver cell line, with measurements taken at 24 hours after chemical dosing in a 24-well plate.ATG_PPRE_CIS is one of 52 assay component(s) measured or calculated from the ATG_CIS assay. It is designed to make measurements of mRNA induction, a form of inducible reporter, as detected with fluorescence intensity signals by Reverse transcription polymerase chain reaction (RT-PCR) and Capillary electrophoresis technology.Data from the assay component ATG_PPRE_CIS was analyzed into 1 assay endpoint. This assay endpoint, ATG_PPRE_CIS, was analyzed with bidirectional fitting relative to DMSO as the negative control and baseline of activity. Using a type of inducible reporter, measures of mRNA for gain or loss-of-signal activity can be used to understand the reporter gene at the transcription factor-level as they relate to the gene PPARA and PPARD and PPARG. Furthermore, this assay endpoint can be referred to as a primary readout, because this assay has produced multiple assay endpoints where this one serves a reporter gene function. To generalize the intended target to other relatable targets, this assay endpoint is annotated to the nuclear receptor intended target family, where the subfamily is non-steroidal.
Human liver HepG2 cells are transiently transfected with multiple reporter transcription units (MRTUs) in 6-well plates using FuGene 6 reagent (Roche; 3 ml FuGene/1 mg DNA). The MRTU constructs are regulated by a cis-regulating element (promoter). […] A major difference between the CIS and TRANS system is that in CIS activities of endogenous TFs are measured, whereas the TRANS assay evaluates changes in activities of exogenous, chimeric NR-Gal4 proteins. […] At the end of 24 hour incubation, total RNA was isolated using TriZol reagent (Invitrogen). The isolated RNA is then reverse-transcribed using oligo(dT) primer and Mo-MLV reverse transcriptase (Invitrogen) with DNAse I (Ambion) treatment for 30 min. The one-tenth of the produced cDNA was amplified by PCR using Taq DNA polymerase (Invitrogen) and two reporter sequence-specific primers. The PCR products were fluorescently labeled by primer extension with 6-arboxyfluorescein (6-FAM) 5'-labeled reporter sequence-specific primer (2 min at 95 C, 20 s at 68 C and 10 min at 72 C) and these products were digested with 5U of HpaI (New England Biolabs) for 2h at 37 C. The fragments were purified using Qiaquick PCR columns (Qiagen), analyzed on an ABI 3130xL genetic analyzer (Applied Biosystems) with peak positions identified by using a set of X-rhodamine (ROX)-labeled MapMarker1000 molecular weight standards (BioVentures). The raw capillary electrophoresis data was processed using Attagraph software (Attagene).
Take `Nc1cc([N+](=O)[O-])ccc1O`: the call was inactive.
Take `O=C(Cl)c1cccc(C(=O)Cl)c1`: the compound was classed as inactive.
Consider `O=c1[nH]c(=O)n([C@H]2CCCO2)cc1F`, for which the compound was called inactive.
As to `COc1ccc(NC(=O)CC(C)=O)cc1`, the result was inactive.
With `CCOc1ccccc1OCC`, the compound was called inactive.
Regarding `CCC(C(=O)NC(N)=O)c1ccccc1` (stereo not given), the result was inactive.
In the case of `Nc1ccc(S(=O)(=O)O)c(N)c1`, the call was inactive.
Same read-out and setting: the same measure for `CCc1ccc(C=O)cc1`: “inactive”.
For the compound `C[C@H]1C[C@H]2[C@@H]3CCC4=CC(=O)C=C[C@]4(C)[C@@]3(F)[C@@H](O)C[C@]2(C)[C@@]1(O)C(=O)COP(=O)(O)O`, the compound was called inactive.
On the same count and under the same terms, the same measure for `CCc1c(C)cc(N)c(CC)c1N`: “inactive”; for `CC(=O)[O][Al][O]C(C)=O`: “inactive”; for `OCCCCCO`: “inactive”.
Turning to `COc1nc(C)nc(N)n1`, the call was inactive.
Same read-out and setting: the same measure for `O=C(O)COCCN1CCN(C(c2ccccc2)c2ccc(Cl)cc2)CC1` (stereo not given): “inactive”; for `CCC(O)CO` (stereo not given): “inactive”.
Take `O=C(Nc1ccccc1)c1cc([N+](=O)[O-])ccc1Cl`: the compound was called inactive.
Same read-out and setting: the same measure for `CCCCNC(=O)NS(=O)(=O)c1ccc(C)cc1`: “inactive”; for `CC(C)=CCC[C@](C)(O)[C@@H]1CC=C(C)CC1`: “inactive”.
The same measure, in the same setting: the entry for `C[C@H]1C[C@@H]2[C@H]([C@@H](O)C[C@@]3(C)[C@H]2CC[C@]3(O)C(=O)CO)[C@@]2(C)C=CC(=O)C=C12` is “inactive”.
Turning to `O=[N+]([O-])c1ccc(Nc2ccc(Nc3ccccc3)c(S(=O)(=O)O)c2)c([N+](=O)[O-])c1`, the half-maximal activity concentration (AC50) was 49.2 µM (active).
Take `C=C(C)[C@@H]1CCC2=CC(=O)C[C@@H](C)[C@]2(C)C1`: the compound was called inactive.
As for `N#Cc1ccc(CC(=NNC(=O)Nc2ccc(OC(F)(F)F)cc2)c2cccc(C(F)(F)F)c2)cc1`, the compound was called inactive.
For the compound `CNCCCC12CCC(c3ccccc31)c1ccccc12`, the result was inactive.
For the compound `CC(=O)Nc1ccccc1O`, the call was inactive.
On the same count and under the same terms, the same measure for `CC1CCC(C(C)(C)O)CC1` (stereo not given): “inactive”.
On to `Nc1nc2ccc([N+](=O)[O-])cc2s1`, for which the concentration at half-maximal activity (AC50) was 45.6 µM (active).
For the compound `COC(=O)C1=C(C)NC(C)=C(C(=O)OCCN(C)Cc2ccccc2)C1c1cccc([N+](=O)[O-])c1` (stereo not given), the compound was called inactive.
As to `CC(C=O)Cc1ccc(C(C)C)cc1` (stereo not given), the compound was classed as inactive.
For `CNCCO`, the call was inactive.
As to `CCC/C=C/C=O`, the outcome was inactive.
Regarding `CC(=O)[C@H]1CC[C@H]2[C@@H]3CC=C4C[C@@H](O)CC[C@]4(C)[C@H]3CC[C@]12C`, the compound was called inactive.
Same read-out and setting: the entry for `CCN(CC)c1ccc2c(-c3ccccc3C(=O)O)c3ccc(=[N+](CC)CC)cc-3oc2c1` is “inactive”.
The same measure, in the same setting: the entry for `CC1(C)C(=O)N(Br)C(=O)N1Cl` is “inactive”.
With `CCn1c2ccccc2c2cc(N)ccc21`, the AC50 is 100 µM (active).
As to `CCCC1CCC(=O)O1` (stereo not given), the call was inactive.
The same measure, in the same setting: the same measure for `CC(CCO)CCc1ccccc1` (stereo not given): “inactive”.
On the same count and under the same terms, the entry for `CCCCCCCCCCCCCCCC(=O)OC[C@H](O)[C@H]1OC(=O)C(O)=C1O` is “inactive”.
Take `Nc1cc(Cl)c(O)c(Cl)c1`: the AC50 was 45.3 µM (active).
In the case of `CC(C)Oc1ccccc1O`, the compound was called inactive.
With `NCCCN1CCOCC1`, the result was inactive.
